Screening results (PubChem)
The entries come from a sample that favours hits as a whole.
L3MBTL1 block: blocks human L3MBTL1 | Q9Y468 | AlphaScreen L3MBTL1–H3K9me1 peptide binding | Potency, µM (highest dose often 57.1 µM), usual class: inhibitors | 230,000 compounds, 0.66% hits | AID 485360; further: nearly all actives have a fitted effect of over 60% in size
Target sequence (Q9Y468 whole entry, looked up): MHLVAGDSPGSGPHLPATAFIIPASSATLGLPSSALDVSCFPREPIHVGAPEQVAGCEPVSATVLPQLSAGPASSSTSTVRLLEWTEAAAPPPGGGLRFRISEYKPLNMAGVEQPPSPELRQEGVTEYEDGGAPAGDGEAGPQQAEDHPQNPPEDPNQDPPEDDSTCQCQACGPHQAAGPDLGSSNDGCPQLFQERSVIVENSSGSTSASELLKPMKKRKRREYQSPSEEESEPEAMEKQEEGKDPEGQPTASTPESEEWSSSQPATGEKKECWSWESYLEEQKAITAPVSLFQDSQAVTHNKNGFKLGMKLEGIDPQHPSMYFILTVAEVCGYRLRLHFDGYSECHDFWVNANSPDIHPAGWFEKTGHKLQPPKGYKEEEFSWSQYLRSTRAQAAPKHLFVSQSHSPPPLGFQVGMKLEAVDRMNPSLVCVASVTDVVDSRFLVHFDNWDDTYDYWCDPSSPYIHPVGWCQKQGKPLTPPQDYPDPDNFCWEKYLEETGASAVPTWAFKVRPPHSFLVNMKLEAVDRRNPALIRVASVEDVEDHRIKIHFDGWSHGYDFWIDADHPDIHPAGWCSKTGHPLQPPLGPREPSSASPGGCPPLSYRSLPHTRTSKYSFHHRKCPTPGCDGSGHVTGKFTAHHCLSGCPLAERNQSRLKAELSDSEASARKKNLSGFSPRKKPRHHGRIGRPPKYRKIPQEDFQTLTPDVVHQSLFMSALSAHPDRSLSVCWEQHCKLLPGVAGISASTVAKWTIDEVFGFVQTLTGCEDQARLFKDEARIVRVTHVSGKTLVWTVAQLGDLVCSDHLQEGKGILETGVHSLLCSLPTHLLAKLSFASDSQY
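AlphaScreen assay: L3MBTL1 (50 nM final) was preincubated 30 min at room temperature with biotinylated H3(1-15)K9me1 peptide (75 nM final), then 30 min with library compounds; streptavidin donor and nickel chelate acceptor beads (10 ug/mL final) added, 30 min dark.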
BLM helicase inh: inhibitors of human Bloom syndrome helicase BLM; recombinant BLM DNA unwinding, fluorescence dequenching; Potency, µM (titrated, usually from 56.1 µM), actives largely listed as inhibitors; 350,000 compounds, 0.2% hits; AID 2528; further: nearly all actives have a fitted effect of over 35% in size
RECQ1 helicase: RECQ1 (human) helicase inhibition | P46063 | RECQ1 DNA unwinding, red fluorescence kinetic read | Potency, µM (series often up to 57.3 µM), hits mostly inhibitors | 240,000 compounds, 0.54% hits; further: nearly all actives have a fitted effect of over 30% in size
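50 nM RECQ1T1 preincubated 15 min with compound in Tris pH 8.0 buffer with MgCl2, DTT, Tween-20 and 2.5 ug/ml poly(dI-dC); started with 200 nM TAMRA/BHQ-2 forked duplex and 2 mM ATP. Unwinding read as fluorescence (525/598 nm), two reads 2 h apart.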
APEX1 inh: blocks human APE1 abasic DNA cleavage. P27695. recombinant APE1, TAMRA/BHQ-2 abasic DNA cleavage fluorescence. Potency, µM (series often up to 65.8 µM), hits mostly inhibitors. 350,000 compounds, 0.35% hits. AID 2517; further: nearly all actives have a fitted effect of over 55% in size
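Quantitative HTS: incision of a TAMRA/BHQ-2 double-stranded substrate bearing a tetrahydrofuran abasic site by 0.75 nM APE1 raises fluorescence. Substrate 50 nM final, added after 15 min compound preincubation at room temperature; progress as third-minus-first kinetic read difference.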
KDM4E inh: JMJD2E (human) inhibition. B2RXH2. Potency, µM (titrated, usually from 57.1 µM), actives largely listed as inhibitors. 230,000 compounds, 1.6% hits. JMJD2E catalytic domain, FDH-coupled NADH fluorescence (FDH is formaldehyde dehydrogenase); further: nearly all actives have a fitted effect of over 50% in size
RGS12 GoLoco inh: blocks human Gai1 binding to RGS12 GoLoco peptide, red readout; Potency, µM (highest dose often 61.6 µM), hits mostly inhibitors; Gai1:RGS12 GoLoco peptide FP, rhodamine, 10 min; P63096; AID 880; 230,000 compounds, 0.44% hits; active means well fitted inhibition curve with a large enough effect, not every such curve was filed as active; inactive means no such curve, though single readings can be large or run the other way; further: nearly all actives have a fitted effect of over 30% in size
Hits are given with their value; – = inactive; ? = inconclusive; · = no result given; ! = repeats disagree; [ ] = remark or other dose. Unless noted, the call rests on the fitted dose curve; in most records, active means well fitted curve in the direction sought with a large enough effect; inconclusive means small, poorly fitted or top-dose-only effect, or another doubt; inactive means no such curve, though single readings can be large; an effect the other way counts as inactive or inconclusive.

SMILES | L3MBTL1 block | BLM helicase inh | RECQ1 helicase | APEX1 inh | KDM4E inh | RGS12 GoLoco inh
COC(=O)[C@@]1(Cc2ccc(F)cc2)[C@@H]2[C@@H](CC(=O)[C@H]2CC(=O)C(=O)N(C)C)CN1C(=O)c1ccccc1 | – | – | – | – | 16µM! | –
COc1ccc(C)c2sc(N(Cc3cccnc3)C(=O)COc3ccccc3)nc12 | · | – | · | · | · | ·
CCc1ccc(-n2cccc2/C=C2/C(=N)N3C(=NC2=O)SN=C3S(C)(=O)=O)cc1 | ? | ? | 35.5µM | ? | – | –
Cc1ccc(C)c(S(=O)(=O)Nc2ccc3oc(C)c(C(=O)O)c3c2)c1 | · | – | · | 13.4µM | · | ·
CCCCCCCn1ccc(=N)cc1 | · | – | – | – | – | 16µM
Nc1cc(-c2ccncc2)c[nH]c1=O | ? | ? | ? | ? | 1.1µM | –
COC/C=C/C1=CC2=CC(=O)C(C)(OC(=O)c3cnc4ccccc4n3)C(=O)C2=CN1CCCCO (stereo not drawn) | · | –[12.4 µM] | –[11.5 µM] | –[12.4 µM] | 8.91µM! | –[14.2 µM]
COc1ccc2sc(C)[n+](C)c2c1 | · | – | – | – | 20µM | –
COc1ccccc1NC1=C(NC(C)=O)C(=O)c2ccccc2C1=O | ? | – | – | – | 25.1µM | –
Oc1c(N=Nc2ccccn2)ccc2ccccc12 | 11µM | – | – | – | ? | –
C=C1c2cccc(OC)c2O[C@H](C(=O)OCC)[C@@H]1CC(CC)CCCC (stereo partly drawn) | – | – | – | – | · | –
COc1cc(O)c(C(=O)c2ccccc2)cc1O | · | – | ? | – | ? | –
Nc1ccc(N2CCCCC2)cc1N1CCCCC1 | ? | – | – | – | – | –
Nc1nc(-c2ccccc2)c(N=Nc2cccc3ccccc23)s1 | 18µM | – | 35µM | ? | – | –
CC(C)n1c(=S)[nH]c2c1c(=O)[nH]c(=O)n2C | – | – | – | – | 7.9µM | 10µM
CCOC(=O)c1cc(C(=O)OCC)cc(-n2c(C)cc(C(=O)CN3CCOCC3)c2C)c1 | – | – | – | – | 13µM | –
CC(=O)OC[C@]12CC[C@H]3[C@@](C)(CC[C@H]4C(C)(C)CCC[C@]34C)[C@@H]1C[C@H](C1=CC(=O)O[C@@H]1OC(C)=O)O2 | – | · | · | 13µM | · | ·
FC(F)Oc1ccc(C2=Nn3c(nnc3-c3ccccc3C(F)(F)F)SC2)cc1OCC1CC1 | · | · | · | – | · | ·
N[C@H](C(=O)O)[C@H](O)C(=O)O | · | – | – | – | 13µM! | –
C=C1N[C@]2(C(=O)COC(C)=O)[C@@H](C[C@H]3[C@@H]4CCC5=CC(=O)C=C[C@]5(C)[C@H]4[C@@H](O)C[C@@]32C)O1 | · | – | · | · | · | ·
CN1C(=O)Cc2cc(S(=O)(=O)CCC(=O)Nc3cccc(C(F)(F)F)c3)ccc21 | · | – | · | · | · | ·
Cc1[nH][nH]c(=O)c1C(c1ccc(-c2ccc(F)cc2)o1)c1c(C)[nH][nH]c1=O | ? | – | – | – | – | –
Cc1cccc(-n2c3nc(=O)n(C)c(=O)c-3cc3ccc(Cl)cc32)c1C | · | – | · | · | · | ·
COc1ccccc1-c1nn2c(-c3ccco3)nnc2s1 | ? | – | – | – | – | –
C[N+](C)(C)CCOC(=O)C1(c2ccccc2)CCCC1 | · | – | – | – | – | 7.1µM
SMILES | L3MBTL1 block | BLM helicase inh | RECQ1 helicase | APEX1 inh | KDM4E inh | RGS12 GoLoco inh
Cc1cccc(C)c1-n1c(SCC(=O)NCCCCCC(=O)O)nnc1-c1cccc([S+](=O)([O-])N2CCCC2)c1 | · | · | · | – | · | ·
COc1ccc2c(c1)O[C@@H](c1cccc(C(F)(F)F)c1)[C@H](OC(=O)NS(=O)(=O)c1ccc(C)cc1)C2=O | · | – | – | – | ? | –
CCOC(=O)C1=C(C)N(C[C@@H]2CC[C@@H](Cc3ccc(-c4ccccc4)cc3)O2)C(=O)NC1c1ccc(SCc2ccco2)c([N+](=O)[O-])c1 (stereo partly drawn) | 31.6µM | · | · | – | · | ·
O=C(O)/C=C\c1ccc(O)c(O)c1 | · | – | – | – | 11µM | –
Oc1ccccc1/C=N/NC(=S)NCCc1ccccc1 | · | – | · | – | · | ·
O=[N+]([O-])c1cc(C(F)(F)F)ccc1N1CCN(CCO)CC1 | – | – | – | – | – | –
Nc1nc(-c2ccccc2)c(N=Nc2ccccc2Cl)s1 | 28µM | – | – | – | – | –
Oc1c(Cl)cc(Cl)cc1/C=N/NC(=S)NC1CC2C=CC1C2 (stereo not drawn) | 31.6µM | – | – | – | ? | –
COC(=O)c1c(NC(=O)CN2C(=O)NC3(CCC(C(C)(C)C)CC3)C2=O)sc2c1CCCCC2 (stereo not drawn) | – | – | – | – | – | –
Cc1ccc(-c2nc(N)s[n+]2-c2ccccc2)cc1 | – | – | – | – | – | 3.5µM
Cc1cccc(C#Cc2ccccc2)n1 | – | ? | – | – | 13µM! | –
COc1ccc(N2CCN(C(C)C(=O)N3CC(C)OC(C)C3)CC2)cc1 (stereo not drawn) | · | – | – | ? | 22µM | –
C=C(C)C(O)/C=C/c1ccccc1OC (stereo not drawn) | · | –[12.4 µM] | –[11.5 µM] | –[12.4 µM] | · | ·
Cc1cc(=O)oc2c(O)c(O)ccc12 | · | – | – | – | 2.2µM | –
O=C(COC(=O)/C=C/c1cccc(Br)c1)NCCc1ccccc1 | – | · | · | – | · | ·
CNC(=O)C[C@@H](N)C(=O)N[C@@H](C(=O)N[C@@H]1C(=O)N2[C@@H]1SC(C)(C)[C@@H]2C(=O)O)c1ccc(O)cc1 | · | – | · | · | · | ·
CCOc1c(Cl)cc(CNc2ccc(N3CCCC3)cc2)cc1OC | – | – | – | – | 8.9µM | –
COc1ccccc1CNc1nc(-c2ccc(C(=O)N(C)C)cc2)nc2ccccc12 | · | – | – | – | · | –
COc1ccc(-c2cc(C(F)(F)F)nc(S(=O)(=O)CCCC(=O)Nc3ccccc3C(F)(F)F)n2)cc1OC | · | – | · | · | · | ·
C[C@@H]1C[C@](C)(C(=O)c2ccco2)C=C1c1ccco1 | · | – | – | ? | – | –
Cc1ccc(N2CCOCC2)c2c1C(=O)c1ccccc1C2=O | 14.1µM | – | – | – | – | –
Cc1ccc(NC(=O)CN2C(=O)N/C(=C/c3ccccc3OCc3cccc(C(=O)O)c3)C2=O)cc1 | · | ? | · | 19µM | · | ·
Cc1c(Cl)c(C(=O)NNC(=S)Nc2ccc(F)cc2)nn1C | – | – | – | – | 20µM | –
CC(=O)Nc1ccc(N=Cc2c(O)c(C(=O)Nc3ccccc3)cc3ccccc23)cc1 | – | – | – | ? | – | 14.1µM
Clc1ccc(-c2nnc3sc(-c4ccc(Br)o4)nn23)cc1 | – | – | – | – | ? | –
Cc1oc2c(O)c(O)ccc2c(=O)c1-c1cnn(-c2ccccc2)c1 | – | – | – | – | – | 2.2µM
COc1ccccc1-c1nc(C(N)=O)c2[nH]c(=O)n(-c3cccc(C)c3)c2n1 | – | – | – | – | ? | –
COc1cc(C2c3c([nH]c(=O)[nH]c3=O)Nc3ccc4ccccc4c32)cc(OC)c1OC (stereo not drawn) | · | 25.1µM | – | – | ? | –
